From the supplement of paper PMC6555819

Columns and labels:
Assay in all cases: PBM binding z-score (relative to random genomic background probes); higher = stronger binding; sequences stand for … in GC…GCGATTGACAGCGTAGAATGAAGG
[1] = test system: RARb homodimer (NR concentration 270 nM)
Summary of the method: (§1)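 The probes on custom Agilent 4×180K protein-binding microarrays were double-stranded, with 34-nt variable regions bearing direct-repeat seeds, single-nucleotide variants, half-site ablations and random human genomic background sequences. Incubation lasted 1 h with ligand-free nuclear receptor dimers in PBS pH 7.4, 2% milk, 0.02% Triton X-100, 1 mM DTT, 0.2 mg/mL BSA and 0.4 mg/ml salmon testes DNA. Antibodies against each partner (one per run) detected bound dimers, and fluorescence scans were regression-normalized. Binding z-scores take the random background probes as reference.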

[2] = test system: RARg:RXRa (NR concentration 270 nM, RXRa partner concentration 90 nM)
Summary of the method: as §1

[3] = test system: RARg homodimer (NR concentration 270 nM)
Summary of the method: as §1

[4] = test system: RXRa DBDmut IVT, anti-RXR (DBD mutation: RXRa K156A/R161A, NR concentration 90 nM)
Summary of the method: as §1

[5] = test system: RXRa homodimer (NR concentration 180 nM)
Summary of the method: as §1

[6] = test system: THRa:RXRa (NR concentration 90 nM, RXRa partner concentration 90 nM)
Summary of the method: as §1

[7] = test system: THRa homodimer (NR concentration 90 nM)
Summary of the method: as §1

[8] = test system: VDR homodimer (NR concentration 270 nM)
Summary of the method: as §1

Sequence | PBM binding z-score [1] | PBM binding z-score [2] | PBM binding z-score [3] | PBM binding z-score [4] | PBM binding z-score [5] | PBM binding z-score [6] | PBM binding z-score [7] | PBM binding z-score [8]
CCTTACGGGTAAAGGTTATAGCACGGGTGGTACG | 1.5 | 2.02 | 1.06 | -1.08 | 2.34 | 1.31 | 0.0229 | 0.43
TTACCAAGGTGAAGGTTGTTGATCCCTCTGTAGA | 1.02 | 0.564 | 0.48 | -0.157 | 0.836 | 2.06 | 0.718 | -0.156
CCTAGCAGGACAGGGTCACTCAAGCATTTCGCTT | 2.77 | 3.14 | 2.23 | 1.06 | 3.54 | 3.19 | 1.44 | 1.5
TAGCCTAGGTCAGGCGGGCCAGTATAGTGTCGGC | 2.21 | 2.75 | 3.45 | -1.1 | 1.3 | 1.86 | -0.0587 | -0.674
CCTATGAGTTGACCATAAGGGCAACCGAAGCTCG | 1.98 | 2.18 | 1.09 | 0.755 | 0.985 | 2.49 | 1.04 | 0.847
ATATGTAGGTTAGCTGGTGTCATTCAGACTAGGC | 0.884 | 0.888 | 0.979 | 0.243 | 0.936 | 2.52 | -0.1 | 0.617
CGAACTAGGTCATTCACAGGACAGTGAATAGTAA | 2.81 | 4.97 | 4.43 | 2.48 | 2.55 | 2.91 | 0.979 | 1.29
GCGACTGGGGCAAAGCAGGATACCATAAGGTTGG | 0.194 | 0.19 | 0.556 | -0.369 | 0.0149 | 2.27 | -0.419 | -0.417
ATTACAGGGTCACTAGGCCAGAGTAGGTACGAAT | 3.38 | 5.4 | 5.25 | 2.67 | 5.24 | 3.48 | 1.5 | 2.93
ACTATTAGTTGACTTTGGGCAACCGATACGACGC | 0.274 | 0.43 | 0.635 | 0.79 | 0.476 | 0.55 | 0.0342 | 0.298
GCTTGCAGATCAAGGTTAAGAAAGACTAAGCTAA | -0.0263 | 0.321 | 0.141 | -0.00088 | 0.55 | 1.16 | -0.514 | -0.323
TTACTAAGGTGAAAGGTCGTTGATGCACGCCTTG | 3.02 | 4.74 | 2.37 | 1.45 | 6.58 | 4 | 2.17 | 1.78
GCTAGCAGGCCATTTGGGTCATTCAATGACGGGC | 1.64 | 0.979 | 1.01 | 0.394 | 0.908 | 1.82 | 0.24 | 1.21
CGTCCTAGGTCAGCAGGTCAGTGAAAGCGACGTG | 4.37 | 4.95 | 5.41 | 0.595 | 3.21 | 2.88 | 1.1 | 0.285
GGAATGAGGGCAAGTTGATAGCAGAGTTTGATGG | 1.65 | 1.55 | 2.21 | 2.79 | 1.04 | 1.85 | 1.02 | 2.22
CCGACTGGGGCATACGGTTACCATAAGCCAGCCC | 0.117 | 0.0936 | 0.374 | -0.766 | 0.369 | -0.473 | -0.389 | -0.653
TCTGCTAGGTCACCGATGGTCAGCTAATCTGCTA | 3.6 | 4.74 | 5.73 | 0.891 | 3.28 | 3.48 | 1.23 | -0.0284
AGAATGAGGTTGAGATCAGGGAAACAGAATACAT | 0.193 | 0.514 | 0.477 | -0.1 | 0.612 | 1.35 | -0.0652 | 0.0379
TCTCGGAGGACACGAAAGGTTAGAGCTCGACATC | 2.16 | 1.94 | 2.3 | 0.867 | 1.4 | 2.41 | 0.435 | 0.0953
TCTCGGAGGACACGAGGGTCAGAGCTTTCCAGAG | 2.81 | 2.58 | 2.96 | 0.569 | 1.33 | 2.48 | 0.409 | 0.685
ACTATTAGTTGACTTCGGGCAACCGATACGACGC | 0.558 | 0.37 | 0.691 | 0.225 | 0.42 | 1.06 | 0.256 | 0.371
ACTAGCAGCCCAAGGGTCACTCAAGATTAGTCCG | 3.74 | 3.55 | 3.23 | 0.283 | 3.67 | 2.45 | 0.307 | 0.863
ATCTCTAGTTAAAAGTTCAGTGAATCCCGAGGAT | 2.34 | 1.3 | 1.76 | 0.966 | 0.844 | 0.672 | 0.242 | 2.12
CTTGCTAGGTCATGGTCAGCTAATCTACAGTATG | 3.07 | 3.94 | 4.57 | 1.95 | 2.77 | 2.96 | 1.27 | 0.195
ATACCACGGTGATCGTGAGGTCGTTGATACTAAC | 1.47 | 0.858 | 0.379 | 0.514 | 1.1 | 2.65 | 2.42 | 2.44
CCTCGGAGGACAGAAGGTCAGAGCAGTCCGCTTT | 3.7 | 3.53 | 3.41 | 0.444 | 2.16 | 2.67 | -0.117 | 0.311
